Measured values taken from PubChem BioAssay AID1159580 (chemical genetic matrix, 2015).
About 2,000 (36%) of roughly 5,500 compounds were called active. Not shown: some 18% with an inconclusive outcome. No stated cut-off is given here; in the data, active means normalized growth mostly below about 0.91 (no sharp cut-off); inconclusive means no clear call, values can overlap the other calls; inactive means mostly above about 0.92. The list shows a part of the results.

Assay: chemical genetic growth profiling, strain panel (AID 1159580);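 further: tested at 20 µM; growth read once vehicle control cultures reached saturation at 30 °C; 1 = growth at the plate median or of vehicle wells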
Details: S. cerevisiae deletion strains, growth OD

Measured: normalized growth

C#CCN(C)CCCOc1ccc(Cl)cc1Cl
inactive: locus YAL040C, strain CLN3, stronger effect = lower value 1.01 | locus YCL061C, strain MRC1 (second series), stronger effect = lower value 0.989 | locus YDR150W, strain NUM1, stronger effect = lower value 0.974 | locus YDR363W, strain ESC2, stronger effect = lower value 0.991 | locus YER002W, strain NOP16, stronger effect = lower value 0.993 | locus YMR263W, strain SAP30, stronger effect = lower value 1 | locus YMR307W, strain GAS1, stronger effect = lower value 0.989 | locus YNL175C, strain NOP13, stronger effect = lower value 1 | locus YNL197C, strain WHI3, stronger effect = lower value 1 | locus YNL224C, strain SQS1, stronger effect = lower value 1.01 | locus YNL322C, strain KRE1, stronger effect = lower value 0.993 | locus YOR083W, strain WHI5 (second series), stronger effect = lower value 0.896 | locus YPL055C, strain LGE1, stronger effect = lower value 0.961
